Screening results (PubChem)
ABHD5 PLIN5 PPI = ABHD5-PLIN5 interaction inhibitors, primary screen, cell lysate, split luciferase complementation, luminescence; Perilipin-5 (Homo sapiens) + 1-acylglycerol-3-phosphate O-acyltransferase ABHD5 (Homo …; Split G. princeps luciferase complementation, 4 h; inhibition, % at 4 µM; actives 0.78% (n = 360,000); AID 602281, 2012;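 active = inhibition above the mean inhibition across every tested compound plus 3 SD, cut at about 22% in these data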;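 also: 0% = DMSO only wells and the 100% control is not disclosed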
rCAG binder = binders of r(CAG) RNA repeats, primary screen, biochemical, fluorescence; inhibition, % at 3 µM; r(CAG) RNA repeat, TO-PRO-1 dye displacement fluorescence; actives 1.3% (n = 370,000); AID 651821, 2012;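 active = inhibition above the plate cutoff, the mean of all test compounds on that plate plus 3 SD, cut at about 35% in these data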;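 also: 0% = DMSO alone and 100% = 100 µM mitoxantrone as full dye displacement; higher means more dye released from RNA so lower well fluorescence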
MBD2 inh = inhibitors of MBD2 binding to methylated DNA, primary screen, biochemical, TR-FRET, DNA-binding domain, human | Methyl-CpG-binding domain protein 2 (Homo sapiens), Q9UBB5 | MBD2 binding to methylated oligonucleotide | inhibition, % at 4.4 µM | actives 0.31% (n = 370,000) | AID 686964, 2013; in the data active = inhibition above about 13%
LEDGF integ inh = blockers of LEDGF/p75-dependent integrase strand transfer – biochemical, TR-FRET, high throughput, primary screen | TR-FRET IN-LEDGF/p75 DNA integration, Eu/Cy5 | inhibition, % at 3.7 µM | actives 0.64% (n = 370,000);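 active = inhibition above the screen-wide mean plus 3 SD, cut at about 13% in these data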;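 also: signal is the Cy5 over europium emission ratio at 671 and 618 nm; 0% = plate median of compound wells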
UHRF1 MBD2 ctr = UHRF1 methylated DNA binding inhibitors, primary screen, counter-screen for MBD2 inhibitor project, biochemical, TR-FRET, human UHRF1, single concentration; UHRF1 binding to methylated oligo; AID 687016, 2013; E3 ubiquitin-protein ligase UHRF1 (Homo sapiens), Q96T88; inhibition, % at 4.4 µM; actives 0.75% (n = 370,000); in the data active = inhibition above about 21%;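 also: UHRF1 SRA domain binding a hemimethylated CpG hairpin DNA probe; 0% = median of test compound wells and 100% = reference inhibitor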
Target sequence (Q96T88 whole entry, looked up, the tested form may be a part): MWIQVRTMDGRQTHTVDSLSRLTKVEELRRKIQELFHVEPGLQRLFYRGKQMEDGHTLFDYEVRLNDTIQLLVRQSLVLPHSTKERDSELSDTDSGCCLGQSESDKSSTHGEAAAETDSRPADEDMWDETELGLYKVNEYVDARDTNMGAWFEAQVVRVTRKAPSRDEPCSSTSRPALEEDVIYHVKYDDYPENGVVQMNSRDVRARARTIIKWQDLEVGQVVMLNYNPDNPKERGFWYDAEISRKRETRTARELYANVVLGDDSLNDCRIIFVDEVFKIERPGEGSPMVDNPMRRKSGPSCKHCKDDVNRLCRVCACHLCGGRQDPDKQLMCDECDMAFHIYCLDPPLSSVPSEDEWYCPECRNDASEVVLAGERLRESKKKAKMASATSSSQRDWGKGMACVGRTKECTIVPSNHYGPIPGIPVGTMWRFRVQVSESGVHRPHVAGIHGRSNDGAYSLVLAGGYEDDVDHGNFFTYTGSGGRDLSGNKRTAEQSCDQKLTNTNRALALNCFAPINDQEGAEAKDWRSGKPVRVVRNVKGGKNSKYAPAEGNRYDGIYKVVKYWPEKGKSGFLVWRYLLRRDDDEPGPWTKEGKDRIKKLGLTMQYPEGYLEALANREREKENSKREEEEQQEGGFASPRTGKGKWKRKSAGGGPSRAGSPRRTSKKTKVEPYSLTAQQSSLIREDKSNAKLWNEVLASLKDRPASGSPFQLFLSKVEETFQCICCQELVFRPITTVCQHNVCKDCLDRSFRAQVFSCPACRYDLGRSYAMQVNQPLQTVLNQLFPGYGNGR
PRMT1 FP inh = PRMT1 methyltransferase inhibitors, primary screen, biochemical, fluorescence polarization. recombinant PRMT1, activity-based probe fluorescence polarization. inhibition, % at 2.79 µM. actives 1.3% (n = 370,000);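 active = inhibition above about 21% made by adding two undisclosed values, limit read from the data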
rCAG bind conf = small molecules binding CAG repeat RNA – biochemical, fluorescence, confirmation; shares compounds with rCAG binder; inhibition, % at 3 µM; r(CAG) RNA repeat, TO-PRO-1 dye displacement fluorescence; actives 70% (n = 4,300);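 active = inhibition above a per-plate cutoff, the mean inhibition of sample wells plus 3 SD, cut at about 35% in these data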;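 also: loss of TO-PRO-1 fluorescence as compound displaces dye from 1x1 AA loop RNA; 0% = DMSO only wells and 100% = 100 µM mitoxantrone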
DNA CAG counter = displacement of TO-PRO-1 from CAG DNA duplex, counter-screen for rCAG RNA repeat binder project, biochemical, fluorescence, TO-PRO-1 dye, d(CAG) DNA oligo | shares compounds with rCAG binder | d(CAG) DNA oligo TO-PRO-1 dye displacement | inhibition, % at 3 µM | actives 94% (n = 4,300);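 active = inhibition above its plate's cutoff, the mean test-well inhibition plus 3 SD, cut at about 4.8% in these data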;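 also: 0% = DNA dye mix with DMSO and 100% = 100 µM mitoxantrone; hits displace the dye from DNA and so lower well fluorescence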
DNA CAG DR = inhibitors of DNA CAG/GTC TO-PRO-1 complex, dose response, counter-screen for rCAG RNA repeat binder project, biochemical, fluorescence, TO-PRO-1 dye; shares compounds with rCAG binder; DNA CAG/GTC duplex TO-PRO-1 dye displacement fluorescence; IC50, µM; actives 20% (n = 250); in the data active = IC50 below about 10 µM
PRMT1 confirm = PRMT1 methyltransferase inhibitors, confirmation, biochemical, fluorescence polarization, triplicate; inhibition, % at 2.79 µM; shares compounds with PRMT1 FP inh; recombinant His-PRMT1, activity-based probe fluorescence polarization; actives 42% (n = 3,300);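 active = mean inhibition across replicates above the hit cutoff derived for the earlier primary screen, cut at about 22% in these data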
* hit, by the source's call; i = inactive; / = no result given. The list is not random: actives were taken first. Their share in the collection is about 4.1%.

SMILES	ABHD5 PLIN5 PPI	rCAG binder	MBD2 inh	LEDGF integ inh	UHRF1 MBD2 ctr	PRMT1 FP inh	rCAG bind conf	DNA CAG counter	PRMT1 confirm	others
O=C1/C(=C\c2cccc(O)c2O)SC(=S)N1Cc1ccccc1	-10	37*	-3	-1	1	94*	83*	53*	14
O=C(N[C@H](Cc1ccccc1)C(=O)N1CCN(CC(=O)N2CCCC2)CC1)[C@H]1O[C@@H](n2ccc(=O)[nH]c2=O)[C@H](O)[C@@H]1O	/	-1	1	-2	1	1	/	/	/
S=C(Nc1cccc(Cl)c1)OCCN1CCCC12CCC(c1ccccc1)CC2 (configuration not stated)	/	/	-1	2	-4	44*	/	/	58*
CCNc1ccc(Br)cc(C(=O)/C=C/c2ccccc2Cl)c1=O	18	46*	-2	12	0	33*	34	15*	18
COC(=O)C1=C(C)N(Cc2ccccc2C(F)(F)F)C(=NCc2ccccc2C(F)(F)F)NC1c1ccc(C(F)(F)F)cc1 (configuration not stated)	/	1	-5	2	-1	-1	/	/	/
Cc1csc(NC(=O)CSc2nc3ccccc3s2)n1	1	6	2	1	-1	2	/	/	/
CCOc1ccc(C2C(C(=O)Nc3ccccc3)=C(C)N=c3s/c(=C/c4cccc(OCC(=O)O)c4)c(=O)n32)cc1 (configuration not stated)	19	67*	3	6	-3	25*	83*	54*	1
COc1ccc(S(=O)(=O)/N=C2/NC(=O)/C(=C\c3ccco3)S2)cc1	4	65*	1	9	20	30*	44*	12*	16
COc1cccc(/C=C2\CC3(OC(=O)C4CCCC4)CCCN2C3)c1 (configuration not stated)	/	-1	4	-3	0	1	/	/	/
Cc1cc(Nc2ccc(OC(F)F)cc2)cc(=O)n1-c1ccc(OC(F)F)cc1	/	1	2	1	-3	-1	/	/	/
CCc1ccccc1CNC(=O)C1CCC(CNS(=O)(=O)c2cccc3cccnc23)CC1 (configuration not stated)	/	5	-2	2	-3	1	/	/	/
O=C(O)CCCc1ccc2ccc3cccc4ccc1c2c34	2	47*	3	-1	2	5	27	7.5*	/
O=C(C[n+]1cc(-c2ccc(Cl)cc2)n2c1CCC2)Nc1nc(-c2ccccc2)cs1	2	15	2	-1	-3	-3	/	/	/
O=C(O)CN1C(=O)/C(=C\c2ccccc2OCc2ccc(F)cc2)SC1=S	-9	84*	5	1	1	25*	72*	31*	-1	DNA CAG DR=i
CC(C)c1ccc(/C=N/n2c(-c3ccccc3)n[nH]c2=S)cc1	-9	39*	0	7	-1	51*	46*	13*	21*
S=c1[nH]c2ccc(Cl)cc2[nH]1	-4	1	-2	0	-2	1	/	/	/
O=C1/C(=C\c2cc([N+](=O)[O-])ccc2O)SC(=S)N1Cc1ccc(Cl)cc1	-7	54*	3	2	0	26*	87*	74*	33*
COC(=O)CC#C[C@H](C)[C@@H](NS(=O)(=O)c1ccc([N+](=O)[O-])cc1)C(C)(C)C	/	3	1	0	3	2	/	/	/
CCc1cc(C(=O)O)c(NC(=O)C(c2ccccc2)c2ccccc2)s1	-14	41*	2	-2	1	-2	36*	8.4*	/
O=C(Nc1cc(Cl)ccc1C(=O)O)c1ccc(CN2C(=O)c3ccccc3C2=O)cc1	-1	59*	0	-1	1	4	85*	72*	/
COC(=O)[C@]12C[C@H](CC(=O)NCc3cccc4ccccc34)C(=O)N(CCc3ccc(OC)c(OC)c3)C1=C[C@H](C(C)(C)C)O[C@@H]2C	/	7	-4	4	0	1	/	/	/
CCN(CC)S(=O)(=O)c1cccc(-c2n[nH]c(=S)n2/N=C/c2ccc(Br)cc2)c1	-3	78*	-1	-1	-1	46*	83*	48*	33*
COc1cc(/C=C2/C(=O)NN(c3ccc(C)c(Cl)c3)C2=O)cc([N+](=O)[O-])c1O	-2	98*	-7	3	-2	28*	52*	16*	16
COc1ccc(-c2[nH][nH]c(=O)c2NC(=O)c2ccccn2)cc1	-24	1	-6	-6	-10	2	/	/	/
COc1cc(/C=C2/C(=O)NN(c3cccc(C)c3)C2=O)cc([N+](=O)[O-])c1O	11	39*	-8	0	-1	32*	20	6.1*	18
SMILES	ABHD5 PLIN5 PPI	rCAG binder	MBD2 inh	LEDGF integ inh	UHRF1 MBD2 ctr	PRMT1 FP inh	rCAG bind conf	DNA CAG counter	PRMT1 confirm	others
Nc1ccc(C(=O)N/N=C\c2ccc(OC(=O)c3ccccc3Cl)cc2)cc1	-6	7	-2	-5	-3	-1	/	/	/
CCOC(=O)C1=CC[C@@H](c2ccccc2)N(S(=O)(=O)c2ccc(C)cc2)[C@H]1c1ccccc1C	-3	5	5	5	3	2	/	/	/
Cc1cc(=O)[nH]c(SCC(=O)Nc2cccc3ccccc23)c1C#N	-1	/	/	/	/	/	/	/	/
Cc1ccc(CN2CC=CCS2(=O)=O)cc1	/	2	-3	-1	3	0	/	/	/
COc1ccc(-c2nnc3sc(-c4cccs4)nn23)cc1OC	4	8	1	-2	-3	-1	/	/	/
O=C1CS/C(=N/N=C/c2ccc(OS(=O)(=O)c3ccccc3)cc2)N1	1	40*	-1	-6	2	-1	38*	9.7*	/
